# Screening results (PubChem BioAssay)
# In the library only some 6% were active in any assay of this set; here they are far more common.
# Tau fibril FP: inhibitors of human tau fibril formation; Potency, µM (top dose mostly 57.7 µM), usual class: inhibitors; P10636; K18 P301L tau heparin fibrillization, Alexa594 FP, 6 h; actives 0.39% (n = 280,000); AID 1468; note: nearly all actives have a fitted effect of over 55% in size
# Target sequence (P10636 561-689 P618L limits assumed): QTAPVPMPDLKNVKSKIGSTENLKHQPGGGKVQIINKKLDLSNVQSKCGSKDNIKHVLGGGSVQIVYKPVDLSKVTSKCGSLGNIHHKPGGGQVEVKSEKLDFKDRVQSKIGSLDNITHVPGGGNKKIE
#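 Human K18 P301L fragment (15 uM unlabeled plus 0.24 uM Alexa 594-labeled) in 100 mM sodium acetate pH 7 with compound, aggregation induced by 20 uM heparin for 6 hr at 37 C. ThT (30 uM) added for 1 hr, then Alexa 594 FP read.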
# Tau ThT inhib: tau fibrillization inhibition (ThT binding). P10636. recombinant tau K18 P301L, heparin-induced fibrillization, ThT fluorescence. Potency, µM (series often up to 57.4 µM), usual class: inhibitors. actives 2.1% (n = 270,000); note: nearly all actives have a fitted effect of over 55% in size
#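 Fibril formation assay: tau K18 P301L at 15 uM with trace Alexa 594 label, heparin inducer 20 uM, pH 7 sodium acetate buffer, 37 C for 6 hr; endpoint ThT signal.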
# Tau fluor cs: counter-screen for tau fibril formation inhibitors. tau K18 P301L (four-repeat tau fragment) Alexa594 fluorescence, heparin fibrillization. AID 1463. Potency, µM (top dose mostly 57.7 µM). actives 0.93% (n = 280,000); note: nearly all actives have a fitted effect of over 55% in size
#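 Human K18 P301L tau (15 uM unlabeled plus 0.24 uM Alexa 594-labeled, final) in 100 mM sodium acetate pH 7 was mixed with compound and 20 uM heparin and incubated 6 hr at 37 C.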
# Sfp PPTase inh: Sfp phosphopantetheinyl transferase inhibition. Q9F4F7. Biochemical Sfp PPTase activity, qHTS. Potency, µM, usual class: inhibitors. actives 3.5% (n = 310,000). AID 1490;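 note: the enzyme is Sfp with the accession as filed and its product quenches rhodamine fluorescence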
#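 Step 1, compound plus 15 nM Sfp-PPTase, 15 min, room temperature. Step 2, add rhodamine-CoA (5 uM) and BHQ-2-YbbR (12.5 uM). Step 3, read 525/598 nm fluorescence at 0 and 30 min.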
# VDR inh: blocks the human vitamin D receptor | P11473 | VDR-SRC2-3 peptide fluorescence polarization, 2 h | Potency, µM, hits mostly inhibitors | actives 0.93% (n = 400,000)
# Target sequence (P11473 whole entry, looked up): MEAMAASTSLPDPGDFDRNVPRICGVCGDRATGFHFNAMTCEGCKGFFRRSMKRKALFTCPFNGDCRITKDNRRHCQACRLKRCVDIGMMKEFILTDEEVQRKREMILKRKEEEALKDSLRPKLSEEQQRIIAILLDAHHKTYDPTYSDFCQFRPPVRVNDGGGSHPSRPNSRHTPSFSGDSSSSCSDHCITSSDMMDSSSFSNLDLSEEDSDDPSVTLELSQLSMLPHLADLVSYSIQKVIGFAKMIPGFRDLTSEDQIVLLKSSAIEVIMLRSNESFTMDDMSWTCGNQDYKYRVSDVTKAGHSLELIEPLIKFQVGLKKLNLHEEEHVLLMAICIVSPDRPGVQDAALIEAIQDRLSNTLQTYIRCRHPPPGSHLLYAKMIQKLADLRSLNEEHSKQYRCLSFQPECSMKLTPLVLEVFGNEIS
#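 Two reagent solutions held at 4 deg C in the dark were dispensed, compounds pinned at 23 nl, and the mixture incubated 2 h at room temperature. Read-out: fluorescence polarization of VDR–SRC2-3 peptide binding.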
# PLK1 PBD block: inhibitors of human PLK1 polo-box domain binding | P53350 | Potency, µM, actives largely listed as inhibitors | Plk1 PBD binding of FITC phosphopeptide, fluorescence polarization | actives 2.8% (n = 360,000); note: series mostly up to about 57 µM; nearly all actives have a fitted effect of over 65% in size
# Numbers stand for hits; n = inactive; u = inconclusive; x = no result shown; ! = not active in a repeat; [ ] = remark or other dose. Calls come from the whole dose curve; as a rule, active = well fitted curve in the direction sought with a large enough effect; inconclusive = small, poorly fitted or top-dose-only effect, or another doubt; inactive = no such curve, though single readings can be large; an effect the other way counts as inactive or inconclusive.
SMILES,Tau fibril FP,Tau ThT inhib,Tau fluor cs,Sfp PPTase inh,VDR inh,PLK1 PBD block
COc1ccc(C(=O)/C=C2\Sc3ccccc3N2C)cc1,n,u,n,n,n,u
O=C(N/N=C/c1sc2ccccc2c1O)c1ccccc1,n,u,u,n,n,n
Cc1ccc(COC(=O)CN2C(=O)NC3(CCCCC3C)C2=O)cc1 (stereo not given),x,x,x,x,n,n
CC1=C(C(=O)OC2CCCC2)C(c2cccc(Cl)c2Cl)CC(=O)N1 (stereo not given),n,n,n,x,n,x
CC(=O)N1CCN(c2ccc(NCc3cccc4ccccc34)cc2)CC1,x,x,x,n,u,24µM
CC(=O)c1ccc(S(=O)(=O)NCC(=O)N2CCN(C/C=C/c3ccccc3)CC2)cc1,x,x,x,x,n,27µM
OC[C@H]1O[C@@H](c2nc(-c3ccccc3Br)no2)[C@H](O)[C@@H](O)[C@H]1O,x,x,x,x,x,n
CCOC(=O)NC1(NC2CCCCC2)Oc2ccccc2O1,n,u,n,56µM,n,n
N#C/C(C(=O)N1CCCCC1)=C1\Nc2ccccc2S1,n,n,n,n,n,n
CC(C)[C@@H]1Cc2[nH]c(=O)[nH]c(=O)c2[C@H](C)O1,x,x,x,x,x,n
COc1ccc(C(=S)N2CCN(c3ccccc3C)CC2)cc1,n,x,n,u,n,21µM
COc1ccccc1NS(=O)(=O)c1cc(NC(=O)c2[nH]c(C)c(C(C)=O)c2C)ccc1N1CCOCC1,u,n,13µM[quencher],n,n,n
O=C(c1cccc(F)c1)n1nnc2ccccc21,n,n,n,n,n,u
COc1ccc(N2CCC(CNC(=O)Nc3ccc(C)c(C)c3)C2)cc1 (stereo not given),n,u,u,n,n,n
CC(=O)C1=C(C)NC(SCc2cccc3ccccc23)=C(C#N)C1c1ccco1 (stereo not given),u,n,u,50.1µM,n,n
Cc1cc[n+](CC(=O)c2ccccc2)c2ccccc12,n,n,n,n,n,n
CCN(CC)S(=O)(=O)c1ccc(NC(=O)C2c3ccccc3Oc3ccccc32)cc1,28µM,n,u,n,n,n
O=[N+]([O-])c1ccccc1N/N=C/c1cc2ccccc2nc1Cl,n,2.2µM,n,n,n,n
Cc1ccc(-c2cc(C(=O)Nc3cccc(S(=O)(=O)N(C)C)c3)c3ccccc3n2)o1,x,x,x,50.1µM,n,n
Cc1ccc(N2C(=O)CC(Sc3nc4ccccc4o3)C2=O)cc1Cl (stereo not given),n,u,n,50.1µM,n,n
CCN1C(=O)[C@@H]2[C@@H]3CN(S(=O)(=O)c4ccc(C)cc4)[C@@H](c4ccccc4)[C@@H]3C(=O)C[C@@H]2C1=O,x,x,x,x,x,n
O=C(Nc1ccc(N2CCOCC2)cc1)c1cccc2ccccc12,x,x,x,n,n,n
CC(=O)O[C@H]1C(=O)[C@@]2(C)C([C@H](OC(=O)c3ccccc3)[C@]3(O)C[C@H](OC(=O)[C@H](O)[C@@H](NC(=O)c4ccccc4)c4ccccc4)C(C)=C1C3(C)C)[C@]1(OC(C)=O)CO[C@@H]1C[C@@H]2O (stereo not given in full),n,n,n,45µM,n,x
CCOC(=O)c1c(C)[nH]c(C(=O)COC(=O)CNC(=O)c2ccc(Br)cc2)c1C,n,n,n,n,n,n
COc1ccccc1S(=O)(=O)Cc1ccc(C(=O)N2CCN(c3ccccn3)CC2)o1,n,n,n,79µM,u,27µM
SMILES,Tau fibril FP,Tau ThT inhib,Tau fluor cs,Sfp PPTase inh,VDR inh,PLK1 PBD block
CCOc1ccc(S(=O)(=O)Nc2ccc3c(c2)N(C(C)=O)CCC3)cc1,n,n,n,x,n,x
Cc1ccc2oc(=O)c3cc(C(=O)Nc4ccc(C)c(F)c4)sc3c2c1,n,n,n,x,n,x
O=c1[nH]c(/C=C\c2cccnc2)c([N+](=O)[O-])c(=O)[nH]1,n,n,n,n,n,27µM
COc1ccc(N2CCC(CNC(=S)Nc3ccc(C)cc3C)C2)cc1 (stereo not given),n,u,u,50.1µM,n,u
COc1ccc(S(=O)(=O)NCCc2nnc3ccc(SCC(=O)Nc4ccc(C(F)(F)F)cc4)nn23)cc1,n,n,n,x,n,x
COc1ccc(-c2csc(NC(=S)NC(=O)/C=C/c3ccco3)n2)cc1OC,n,u,n,n,n,n
CC1=C(C(=O)Nc2cccc(C)c2C)C2(CCCCC2)OC1=O,n,n,u,x,n,x
COC(=O)c1ccc(CSc2ccc3nnc(-c4cccc(F)c4)n3n2)o1,n,n,n,50µM,n,u
Cc1oc(-c2ccc(Cl)cc2)nc1CN1CCCC(C(=O)NC2CC2)C1 (stereo not given),x,x,x,n,u,21µM
COc1cc(/C=C2\SC(=S)N(NC(=O)c3ccccc3OC)C2=O)ccc1O,x,x,x,n,n,n
CCCCn1c(O)c(N=Nc2ccccn2)c2ccccc21,n,u,n,u,n,n
CCOc1ccc2c(c1)[nH]c(=S)n2C,n,n,n,18µM,u,13µM
Cc1csc(NC(=O)CSc2nc(C)cs2)n1,n,n,n,n,n,n
CC1=C(/C=C/C(C)=C/C=C/C(C)=C/C(=O)Nc2ccc(O)cc2)C(C)(C)CCC1,n,15.8µM,11.2µM[quencher],n,n,n
Cc1ccc(NC2CC(=O)N(c3ccc(N4CCCCC4)cc3)C2=O)cc1 (stereo not given),n,u,n,n,n,n
CNc1cc(N2CCN(S(=O)(=O)N(C)C)CC2)ccc1[N+](=O)[O-],n,16µM,n,n,n,n
Oc1ccc2ccccc2c1C=Nc1ccc(Cl)cn1,n,n,n,n,n,16.8µM
c1ccc(Cc2nn3c(-c4ccncc4)nnc3s2)cc1,n,n,n,u,u,24µM
COC(=O)c1ccc(COC(=O)c2ccc(SC)cc2OC)cc1,n,u,n,n,u,27µM
CN1CCN(C(=O)C[C@@H]2CC[C@@H]3[C@H](COC[C@@H](O)CN3Cc3cccc(Cl)c3)O2)CC1,x,x,x,x,x,n
COc1ccc(OCc2nnc(NC(=O)Nc3ccc(F)cc3)s2)cc1,10µM,n,n,n,n,u
O=C(Nc1ccc2nc(-c3ccco3)c(-c3ccco3)nc2c1)N1CCCC1,x,x,x,x,71µM,x
O=C(NN1C(=O)/C(=C/C=C/c2ccco2)SC1=S)c1ccccc1O,u,7.08µM,u,56.2µM,n,6.7µM
CN(C)c1ccc(N=C/C=C2\N(C)c3ccccc3C2(C)C)cc1,n,5.01µM,u,u,n,n
O=C(NC1CCCCCC1)C(=S)NCCc1ccccc1,n,n,n,14µM,u,11µM
COC(=O)c1ccc(N)cc1O,n,n,n,n,n,n
Nc1nc(C(=O)N2CCOCC2)nn1S(=O)(=O)c1ccccc1,n,n,n,n,n,n
